In the supplement of paper PMC10849652 one finds log2 fold change data, which are given here for 35 targets.

Targets with a hit are over-represented here; the source holds about 7,900 in all. About 0.6% of all pairs of compound and target were hits.

UniProt O75554, sequence (O75554 whole entry, looked up): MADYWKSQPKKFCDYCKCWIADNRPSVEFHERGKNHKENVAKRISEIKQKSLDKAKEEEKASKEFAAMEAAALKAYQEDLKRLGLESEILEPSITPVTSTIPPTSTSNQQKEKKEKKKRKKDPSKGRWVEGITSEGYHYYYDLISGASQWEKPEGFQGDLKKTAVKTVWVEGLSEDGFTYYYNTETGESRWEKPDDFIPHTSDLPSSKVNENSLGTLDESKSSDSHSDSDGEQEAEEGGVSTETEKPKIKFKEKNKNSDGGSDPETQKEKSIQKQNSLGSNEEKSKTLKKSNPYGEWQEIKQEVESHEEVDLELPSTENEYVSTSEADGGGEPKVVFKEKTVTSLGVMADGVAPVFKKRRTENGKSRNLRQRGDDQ
UniProt P18887, sequence (P18887 whole entry, looked up): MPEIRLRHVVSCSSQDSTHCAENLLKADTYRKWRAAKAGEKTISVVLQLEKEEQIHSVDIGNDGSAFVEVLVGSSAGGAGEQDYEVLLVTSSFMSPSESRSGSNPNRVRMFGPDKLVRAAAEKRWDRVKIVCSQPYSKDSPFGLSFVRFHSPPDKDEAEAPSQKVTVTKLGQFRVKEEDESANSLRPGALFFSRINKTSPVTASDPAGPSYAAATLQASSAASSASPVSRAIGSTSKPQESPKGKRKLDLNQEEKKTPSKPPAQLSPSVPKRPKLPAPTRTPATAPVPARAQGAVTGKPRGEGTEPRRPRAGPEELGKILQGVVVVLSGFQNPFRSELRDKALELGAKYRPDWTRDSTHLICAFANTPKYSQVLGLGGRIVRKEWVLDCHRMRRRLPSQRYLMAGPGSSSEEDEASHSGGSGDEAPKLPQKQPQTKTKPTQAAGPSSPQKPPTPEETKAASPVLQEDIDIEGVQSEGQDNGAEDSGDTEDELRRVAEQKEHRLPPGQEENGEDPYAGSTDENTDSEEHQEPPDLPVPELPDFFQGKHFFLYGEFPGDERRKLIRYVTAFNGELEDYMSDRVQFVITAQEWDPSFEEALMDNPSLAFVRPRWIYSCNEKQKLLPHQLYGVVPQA
UniProt Q7Z7N9, sequence (Q7Z7N9 whole entry, looked up): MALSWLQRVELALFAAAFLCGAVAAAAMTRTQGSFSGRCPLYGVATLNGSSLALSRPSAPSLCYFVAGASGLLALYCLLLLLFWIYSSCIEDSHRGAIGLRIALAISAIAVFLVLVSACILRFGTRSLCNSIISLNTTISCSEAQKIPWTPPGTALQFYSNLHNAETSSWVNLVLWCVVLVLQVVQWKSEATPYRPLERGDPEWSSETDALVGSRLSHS
UniProt Q9Y5Z9, sequence (Q9Y5Z9 whole entry, looked up): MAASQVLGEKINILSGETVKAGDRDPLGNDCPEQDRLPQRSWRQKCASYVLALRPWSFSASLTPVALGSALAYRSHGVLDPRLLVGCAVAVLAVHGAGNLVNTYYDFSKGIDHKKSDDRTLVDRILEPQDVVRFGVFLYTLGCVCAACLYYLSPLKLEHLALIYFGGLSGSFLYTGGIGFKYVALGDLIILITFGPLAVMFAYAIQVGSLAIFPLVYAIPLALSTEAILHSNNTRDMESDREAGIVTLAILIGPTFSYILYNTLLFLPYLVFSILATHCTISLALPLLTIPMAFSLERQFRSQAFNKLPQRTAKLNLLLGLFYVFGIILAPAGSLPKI
UniProt Q8IY95, sequence (Q8IY95 whole entry, looked up): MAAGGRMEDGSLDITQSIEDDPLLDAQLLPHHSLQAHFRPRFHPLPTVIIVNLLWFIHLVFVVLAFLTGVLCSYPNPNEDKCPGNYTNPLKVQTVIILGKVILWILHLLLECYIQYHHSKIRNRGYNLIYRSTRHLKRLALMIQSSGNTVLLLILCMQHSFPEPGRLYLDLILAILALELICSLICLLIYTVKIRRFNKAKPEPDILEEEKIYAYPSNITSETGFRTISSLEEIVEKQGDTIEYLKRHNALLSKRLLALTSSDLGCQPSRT
UniProt P49754, sequence (P49754 whole entry, looked up): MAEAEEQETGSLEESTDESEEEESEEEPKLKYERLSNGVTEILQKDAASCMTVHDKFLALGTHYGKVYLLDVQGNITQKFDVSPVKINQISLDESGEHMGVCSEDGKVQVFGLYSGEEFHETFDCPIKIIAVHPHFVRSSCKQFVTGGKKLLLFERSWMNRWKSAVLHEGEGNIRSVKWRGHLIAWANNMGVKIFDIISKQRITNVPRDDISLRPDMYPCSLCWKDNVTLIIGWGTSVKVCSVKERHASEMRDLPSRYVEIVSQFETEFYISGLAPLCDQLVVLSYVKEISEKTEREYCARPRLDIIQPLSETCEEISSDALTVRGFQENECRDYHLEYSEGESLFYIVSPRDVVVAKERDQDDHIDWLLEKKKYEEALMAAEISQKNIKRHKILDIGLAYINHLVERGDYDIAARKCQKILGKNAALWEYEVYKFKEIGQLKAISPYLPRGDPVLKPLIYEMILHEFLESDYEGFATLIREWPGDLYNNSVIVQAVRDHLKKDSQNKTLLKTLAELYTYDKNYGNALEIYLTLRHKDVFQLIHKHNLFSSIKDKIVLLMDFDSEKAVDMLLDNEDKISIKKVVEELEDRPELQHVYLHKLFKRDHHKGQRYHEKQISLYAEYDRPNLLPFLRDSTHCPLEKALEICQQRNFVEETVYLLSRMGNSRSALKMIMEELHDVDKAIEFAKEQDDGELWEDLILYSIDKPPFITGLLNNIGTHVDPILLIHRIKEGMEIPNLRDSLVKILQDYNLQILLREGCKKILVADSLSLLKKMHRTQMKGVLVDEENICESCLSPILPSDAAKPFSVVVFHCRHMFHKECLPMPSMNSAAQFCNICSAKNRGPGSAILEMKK
WASHC2C, A0A096LPC5, sequence (A0A096LPC5 whole entry, looked up): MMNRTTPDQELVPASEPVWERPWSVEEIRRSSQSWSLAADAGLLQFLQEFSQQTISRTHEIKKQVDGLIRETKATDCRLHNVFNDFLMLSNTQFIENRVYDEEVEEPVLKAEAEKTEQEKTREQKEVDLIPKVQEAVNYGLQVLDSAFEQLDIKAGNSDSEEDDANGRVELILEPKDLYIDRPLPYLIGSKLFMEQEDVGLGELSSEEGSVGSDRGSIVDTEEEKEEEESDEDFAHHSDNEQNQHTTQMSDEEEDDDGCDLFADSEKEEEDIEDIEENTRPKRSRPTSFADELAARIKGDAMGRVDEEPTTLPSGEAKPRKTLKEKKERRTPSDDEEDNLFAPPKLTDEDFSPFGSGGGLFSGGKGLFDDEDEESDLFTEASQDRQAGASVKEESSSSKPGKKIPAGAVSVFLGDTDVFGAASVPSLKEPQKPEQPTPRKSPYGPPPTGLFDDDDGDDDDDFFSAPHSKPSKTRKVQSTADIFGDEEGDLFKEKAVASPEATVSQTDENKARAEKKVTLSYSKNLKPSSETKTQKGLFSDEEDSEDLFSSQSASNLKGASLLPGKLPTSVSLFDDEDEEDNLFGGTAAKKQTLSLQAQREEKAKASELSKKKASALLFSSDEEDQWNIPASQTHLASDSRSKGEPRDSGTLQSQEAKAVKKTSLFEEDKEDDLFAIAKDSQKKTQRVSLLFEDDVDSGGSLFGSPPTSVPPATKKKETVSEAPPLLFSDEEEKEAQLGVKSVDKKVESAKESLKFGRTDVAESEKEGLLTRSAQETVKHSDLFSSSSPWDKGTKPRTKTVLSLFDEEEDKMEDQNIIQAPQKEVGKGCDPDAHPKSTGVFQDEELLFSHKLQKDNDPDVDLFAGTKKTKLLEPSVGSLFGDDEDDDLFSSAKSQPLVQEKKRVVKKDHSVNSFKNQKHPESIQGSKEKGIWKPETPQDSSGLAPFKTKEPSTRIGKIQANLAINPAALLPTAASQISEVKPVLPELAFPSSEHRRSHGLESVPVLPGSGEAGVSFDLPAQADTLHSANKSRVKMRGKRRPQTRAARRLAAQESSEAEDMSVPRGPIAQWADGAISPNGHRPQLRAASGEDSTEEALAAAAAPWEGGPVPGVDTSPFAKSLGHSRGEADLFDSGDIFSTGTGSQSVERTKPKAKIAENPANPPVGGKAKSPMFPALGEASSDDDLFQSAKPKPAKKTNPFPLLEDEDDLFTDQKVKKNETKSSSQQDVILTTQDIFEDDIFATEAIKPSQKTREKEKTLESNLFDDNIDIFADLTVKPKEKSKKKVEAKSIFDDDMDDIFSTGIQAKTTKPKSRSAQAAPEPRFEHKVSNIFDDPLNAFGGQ
UniProt Q5VZI3, sequence (Q5VZI3 whole entry, looked up): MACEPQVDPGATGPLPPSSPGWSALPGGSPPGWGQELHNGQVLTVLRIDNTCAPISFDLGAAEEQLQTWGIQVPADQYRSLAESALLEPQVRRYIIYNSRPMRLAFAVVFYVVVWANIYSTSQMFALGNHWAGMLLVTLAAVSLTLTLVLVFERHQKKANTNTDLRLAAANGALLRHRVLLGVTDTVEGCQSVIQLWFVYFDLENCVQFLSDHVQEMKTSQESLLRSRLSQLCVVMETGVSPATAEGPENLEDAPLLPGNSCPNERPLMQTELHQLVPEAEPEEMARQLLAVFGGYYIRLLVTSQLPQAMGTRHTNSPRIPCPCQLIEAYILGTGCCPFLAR
UniProt Q629K1, sequence (Q629K1 whole entry, looked up): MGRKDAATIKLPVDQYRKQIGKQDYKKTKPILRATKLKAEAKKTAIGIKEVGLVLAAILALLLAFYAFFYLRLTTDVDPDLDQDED
UniProt Q9C035, sequence (Q9C035 whole entry, looked up): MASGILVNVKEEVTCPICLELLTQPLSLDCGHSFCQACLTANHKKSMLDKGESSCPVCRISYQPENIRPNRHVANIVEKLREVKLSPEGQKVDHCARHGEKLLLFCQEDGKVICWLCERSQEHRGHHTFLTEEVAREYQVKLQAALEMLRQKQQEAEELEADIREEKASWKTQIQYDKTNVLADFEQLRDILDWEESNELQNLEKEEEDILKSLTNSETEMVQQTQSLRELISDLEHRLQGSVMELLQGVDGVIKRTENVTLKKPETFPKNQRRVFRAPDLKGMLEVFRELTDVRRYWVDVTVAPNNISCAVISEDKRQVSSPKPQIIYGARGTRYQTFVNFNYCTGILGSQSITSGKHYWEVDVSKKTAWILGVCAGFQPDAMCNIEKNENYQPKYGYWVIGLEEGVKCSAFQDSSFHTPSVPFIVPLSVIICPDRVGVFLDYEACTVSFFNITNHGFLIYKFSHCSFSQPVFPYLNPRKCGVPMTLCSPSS

Compound in the first experiment: Cc1sc2c(c1C)C(c1ccc(Cl)cc1)=N[C@@H](CC(=O)OC(C)(C)C)c1nnc(C)n1-2
As to the kind of experiment: log2 fold change, soluble protein after heating vs DMSO (PISA); higher = thermal stabilisation; K562 cells, 10 uM, 30 min; active = over 0.2 and 3.5 SD of the protein, either way, in both replicates (recomputed). The gist of the method:
(§1)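 Values are thermal stability changes relative to control samples and are taken from duplicates. They are stated as log2 fold changes. Before quantification by TMTpro 16plex LC-MS/MS with equalised channel sums, K562 cells at 2×10^6 cells/mL were treated with 10 μM compound for 30 min, heated in aliquots for 3 min across 48°C-58°C, pooled, extracted in PBS with 0.5% NP-40 at 4°C, and centrifuged at 21,000xg for 90 min to give the soluble supernatant.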
Take U2AF1L5 (UniProt P0DN76): the log2 fold change is 0.057 (inactive).

As to TOM1 (UniProt O60784), the log2 fold change was 0.039 (inactive).

For UBIAD1 (UniProt Q9Y5Z9), the log2 fold change is -0.074 (inactive).

In the case of UBE3B (UniProt Q7Z3V4), the log2 fold change was -0.214 (inactive).

Consider VPS41 (UniProt P49754), for which the log2 fold change is -0.017 (inactive).

With TRIM5 (UniProt Q9C035), the log2 fold change is 0.155 (inactive).

Turning to TVP23C (UniProt Q96ET8), the log2 fold change is 0.029 (inactive).

As for WBP4 (UniProt O75554), the log2 fold change is 0.014 (inactive).

As for UTP20 (UniProt O75691), the log2 fold change was 0.034 (inactive).

Consider TSC2 (UniProt P49815), for which the log2 fold change was -0.044 (inactive).

WARS1 (UniProt G3V277): the log2 fold change is 0.076 (inactive).

Turning to WDR75 (UniProt Q8IWA0), the log2 fold change is 0.304 (inactive).

On to TUT4 (UniProt Q5TAX3), for which the log2 fold change was -0.052 (inactive).

With XRCC1 (UniProt P18887), the log2 fold change was 0.07 (inactive).

Regarding TMEM41A (UniProt Q96HV5), the log2 fold change was -0.08 (inactive).

As to TMEM179B (UniProt Q7Z7N9), the log2 fold change is 0.005 (inactive).

With WASHC2C, A0A096LPC5, the log2 fold change was 0.027 (inactive).

In the case of WDR46, A0A0G2JJL1, the log2 fold change was 0.303 (inactive).

TTC26: the log2 fold change was 0.198 (inactive).

For TOM1L1 (UniProt O75674), the log2 fold change is 0.009 (inactive).

Turning to WDR4 (UniProt P57081), the log2 fold change is -0.025 (inactive).

On to ULBP1 (UniProt Q9BZM6), for which the log2 fold change was -0.036 (inactive).

UFD1 isoform 1 (UniProt Q92890): the log2 fold change is -0.045 (inactive).

For TMEM268 isoform 3 (UniProt Q5VZI3), the log2 fold change is 0.151 (inactive).

In the case of TRIQK (UniProt Q629K1), the log2 fold change is -0.052 (inactive).

On to TMEM192 (UniProt Q8IY95), for which the log2 fold change was -0.024 (inactive).

UFM1 (UniProt P61960): the log2 fold change is -0.164 (inactive).

With UBAP2L (UniProt F8W726), the log2 fold change is 0.046 (inactive).

For the target UTP14A (UniProt Q9BVJ6), the log2 fold change is 0.124 (inactive).

For the target UBXN10 (UniProt Q96LJ8), the log2 fold change is 0.018 (inactive).

For TMEM184C (UniProt Q9NVA4), the log2 fold change is 0.045 (inactive).

Compound in a further experiment: c1ccc([C@@H]2C[C@H]2NC2CCNCC2)cc1
The experiment is described as above. In short, it runs like this: as §1
For the target UBIAD1 (UniProt Q9Y5Z9), the log2 fold change was 0.093 (inactive).

On to UBE3B (UniProt Q7Z3V4), for which the log2 fold change is 0.172 (inactive).

With VPS41 (UniProt P49754), the log2 fold change is -0.052 (inactive).

Turning to TRIM5 (UniProt Q9C035), the log2 fold change is -0.004 (inactive).

As for TVP23C (UniProt Q96ET8), the log2 fold change is 0.086 (inactive).

Turning to WBP4 (UniProt O75554), the log2 fold change was 0.051 (inactive).

TSC2 (UniProt P49815): the log2 fold change was 0.317 (inactive).

For WDR75 (UniProt Q8IWA0), the log2 fold change was -0.089 (inactive).

Turning to TUT4 (UniProt Q5TAX3), the log2 fold change was 0.153 (inactive).

Consider XRCC1 (UniProt P18887), for which the log2 fold change was 0.062 (inactive).

On to TMEM104 (UniProt Q8NE00), for which the log2 fold change is 0.24 (inactive).

For the target TMEM179B (UniProt Q7Z7N9), the log2 fold change is -0.024 (inactive).

WASHC2C, A0A096LPC5: the log2 fold change was 0.001 (inactive).

Consider TOM1L1 (UniProt O75674), for which the log2 fold change was 0.023 (inactive).

As for TOM1L2 (UniProt Q6ZVM7), the log2 fold change is -0.001 (inactive).

For the target WDR4 (UniProt P57081), the log2 fold change is -0.008 (inactive).

ULBP1 (UniProt Q9BZM6): the log2 fold change is -0.038 (inactive).

Consider UFD1 isoform 1 (UniProt Q92890), for which the log2 fold change is 0.019 (inactive).

Take TMEM268 isoform 3 (UniProt Q5VZI3): the log2 fold change is 0.063 (inactive).

For the target TTC33 (UniProt Q6PID6), the log2 fold change was 0.019 (inactive).

Consider TRIQK (UniProt Q629K1), for which the log2 fold change is 0.048 (inactive).

VDAC1 (UniProt C9JI87): the log2 fold change is 0.137 (inactive).

As for TMEM192 (UniProt Q8IY95), the log2 fold change was 0.032 (inactive).

Take UFM1 (UniProt P61960): the log2 fold change is 0.083 (inactive).

Regarding UTP14A (UniProt Q9BVJ6), the log2 fold change is 0.029 (inactive).

Consider UBXN10 (UniProt Q96LJ8), for which the log2 fold change was 0.063 (inactive).

As for TMEM184C (UniProt Q9NVA4), the log2 fold change was 0.22 (inactive).
